Source: the supplement of paper PMC6805474

What was measured:
[1] = system: Schistosoma mansoni schistosomula (LE); assay: XTT viability relative to DMSO control; higher = more viable (less active); conditions: 72 h; 10 µM
Procedure: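 XTT/PMS was then added for a further 24 h (72 h total) and A450 was read. % viability = (sample - heat-killed control)/(DMSO control - heat-killed control) x 100, from duplicate wells in two independent experiments.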

[2] = system: Schistosoma mansoni schistosomula (NMRI); assay: phenotypic severity score (0-4); higher = more antischistosomal effect, active = 2 or more; conditions: 10 µM
[3] = system: Schistosoma mansoni schistosomula (Liberian); assay: drug effect (1 - score/DMSO control score) (fraction); higher = more antischistosomal effect, active = 0.5 or more; extreme values may be limits of the assay; conditions: 10 µM
How it was run: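 A plate was valid only if its 0.1% DMSO wells averaged a score of at least 2. Those wells ran beside duplicate wells in which 50 Liberian-strain Schistosoma mansoni schistosomula each, transformed mechanically from cercariae and pre-incubated at least 12 h, met 10 µM compound in Medium 199 with 5% FCS at 37 °C, 5% CO2. Scoring was visual at 10× at 24, 48 and 72 h, from 3 (normal) to 0 (dead) in quarter-point steps. Drug effect was derived from the mean test-well score against the mean DMSO-well score, with negatives set to zero.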
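For phenotypic severity score (0-4) in this document: visual microscopic scoring of shape, motility and density changes versus 0.5% DMSO solvent controls, one point per descriptor, degeneracy or death scored 4, mean of duplicate wells.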

SMILES	XTT viability [1]	phenotypic severity score ([2]; 24 h)	phenotypic severity score ([2]; 48 h)	phenotypic severity score ([2]; 72 h)	drug effect ([3]; 24 h)	drug effect ([3]; 48 h)	drug effect ([3]; 72 h)
CNC(=O)C1Cc2ccccc2N1C(=O)Cc1ccc(F)cc1 (configuration not stated)	84.2%	0 (inactive)	0 (inactive)	0 (inactive)	0.227 (inactive)	0.2 (inactive)	0.236 (inactive)
O=C(OCc1ccccc1)N1CCC(c2cc(-c3ccncc3)c(-c3ccc(F)cc3)[nH]2)CC1	124%	0 (inactive)	0 (inactive)	0 (inactive)	0.1 (inactive)	0.222 (inactive)	0.188 (inactive)
CCCc1ccc(S(=O)(=O)Nc2ccc(CN3CCN(CC4CC4)CC3)cc2)cc1	108%	0 (inactive)	0 (inactive)	0 (inactive)	0.15 (inactive)	0.167 (inactive)	0.375 (inactive)
C[C@H]1COc2c(N3CCN(C)CC3)c(F)cc3c(=O)c(C(=O)O)cn1c23	67.9%	0 (inactive)	0 (inactive)	0 (inactive)	0.0455 (inactive)	0.05 (inactive)	0.0526 (inactive)
O=C1[C@@H](Oc2ccccc2)[C@@H](c2ccc(Cl)cc2)N1CCn1cnc2c(NCc3ccccc3)ncnc21	68.1%	3 (active)	4 (active)	4 (active)	0.136 (inactive)	0.1 (inactive)	0.158 (inactive)
Cc1cc(C)n(-c2ccc(NC(=O)C3CCN(Cc4cnc(C)s4)CC3)cc2)n1	135%	0 (inactive)	0 (inactive)	0 (inactive)	0.1 (inactive)	0.135 (inactive)	0.152 (inactive)
CN1CCN(c2nccc3nc(-c4ccc(F)c(F)c4)[nH]c23)CC1	110%	0 (inactive)	0 (inactive)	0 (inactive)	< 0 (inactive)	0.1 (inactive)	0.167 (inactive)
CC(C)=CCC/C(C)=C\CNCCNC1C2CC3CC(C2)CC1C3 (configuration not stated)	13.5%	4 (active)	4 (active)	4 (active)	1 (active)	1 (active)	1 (active)
CC(C(=O)N1CCCC1)N1CCN(S(=O)(=O)c2ccc(C(C)(C)C)cc2)CC1 (configuration not stated)	109%	1 (inactive)	0 (inactive)	0 (inactive)	0.05 (inactive)	0.027 (inactive)	0.0909 (inactive)
O=C(CCC1CCCCC1)Nc1cccc(-c2nnc(-c3ccco3)o2)c1	145%	2 (active)	4 (active)	4 (active)	0.182 (inactive)	0.2 (inactive)	0.167 (inactive)
O=C(NCCc1ccccc1)c1cc(-c2cccnc2)cnc1NCC1CC1	85.9%	0 (inactive)	2 (active)	0 (inactive)	0.2 (inactive)	0.514 (active)	0.576 (active)
COc1ccc(C(=N)N)cc1-c1cn(-c2ccc(C(=N)N)cc2)nn1	69.3%	0 (inactive)	0 (inactive)	0 (inactive)	0.05 (inactive)	0.0811 (inactive)	0.0909 (inactive)
O=S(=O)(c1ccc(Cl)cc1)N1CCN(C(=S)NCc2ccco2)CC1	75.2%	1 (inactive)	0 (inactive)	0 (inactive)	0.05 (inactive)	0.0811 (inactive)	0.111 (inactive)
CCOc1ccc(-c2nc(CNCCc3ccc(F)cc3)cs2)cc1	2.26%	0 (inactive)	0 (inactive)	0 (inactive)	0.273 (inactive)	0.4 (inactive)	0.632 (active)
Cc1[nH]c2ccccc2c1C(c1cccs1)N1CCN(C)CC1 (configuration not stated)	6.43%	3 (active)	4 (active)	4 (active)	1 (active)	1 (active)	1 (active)
CCc1nc2ccc(Cl)cn2c1C(=O)NCc1ccc(N2CCC(c3ccc(OC(F)(F)F)cc3)CC2)cc1	66.8%	1 (inactive)	0 (inactive)	0 (inactive)	0.105 (inactive)	0.0556 (inactive)	< 0 (inactive)
c1ccc(Oc2ccc(-c3cc(N4CCNCC4)[nH]n3)cc2)cc1	25.2%	2 (active)	2 (active)	2 (active)	0.05 (inactive)	0.15 (inactive)	0.444 (inactive)
CN1CCCN(C(c2ccccc2)c2ccc(Cl)cc2)CC1 (configuration not stated)	67.9%	0 (inactive)	0 (inactive)	0 (inactive)	0.455 (inactive)	0.05 (inactive)	0.263 (inactive)
CC(C)(C)OC(=O)N1CCN(c2nccc(-c3ccc(-c4ccc(Cl)cc4)s3)n2)CC1	93.7%	0 (inactive)	0 (inactive)	0 (inactive)	0.182 (inactive)	0.15 (inactive)	0.182 (inactive)
O=C(Nc1cccc(-c2ccc(NCCCN3CCCC3)nc2)c1)c1ccccc1	67.8%	1 (inactive)	2 (active)	4 (active)	0.2 (inactive)	0.459 (inactive)	0.515 (active)
CCOc1ccccc1C(=O)Nc1cccc(-c2nc3ncccn3c2C)c1	107%	0 (inactive)	0 (inactive)	0 (inactive)	0.0811 (inactive)	0.389 (inactive)	0.625 (active)

SMILES	XTT viability [1]	phenotypic severity score ([2]; 24 h)	phenotypic severity score ([2]; 48 h)	phenotypic severity score ([2]; 72 h)	drug effect ([3]; 24 h)	drug effect ([3]; 48 h)	drug effect ([3]; 72 h)
Brc1cncc(-c2cc(NCCCn3ccnc3)nc(-c3ccccc3)n2)c1	12.9%	1 (inactive)	4 (active)	4 (active)	0.273 (inactive)	0.65 (active)	0.673 (active)
C[C@H](C(N)=O)N1CCCC[C@H]1c1ccc(OCc2cccc(F)c2)cc1	118%	0 (inactive)	0 (inactive)	0 (inactive)	0.05 (inactive)	0.0811 (inactive)	0.212 (inactive)
CNC(=O)C1Cc2c([nH]c3cc(Cl)ccc23)C2(CCN(CCc3ccccc3)CC2)N1 (configuration not stated)	13.4%	0 (inactive)	0 (inactive)	0 (inactive)	0.1 (inactive)	0.514 (active)	0.394 (inactive)
C[C@H]1c2cccc(O)c2C(=O)C2=C(O)[C@]3(O)C(=O)C(C(N)=O)=C(O)[C@@H](N(C)C)[C@@H]3[C@@H](O)[C@@H]21	165%	0 (inactive)	0 (inactive)	0 (inactive)	0.2 (inactive)	0.297 (inactive)	0.222 (inactive)
COc1cccc(OC)c1C(=O)Nc1ccc(Cl)c(-c2nc3ccccc3s2)c1	108%	2 (active)	2 (active)	2 (active)	0.4 (inactive)	0.5 (active)	0.625 (active)
C[C@H](C(N)=O)N1CCCC[C@@H]1c1ccc(OCc2cccc(F)c2)cc1	88.1%	0 (inactive)	0 (inactive)	0 (inactive)	0.2 (inactive)	0.444 (inactive)	0.5 (active)
CC(=O)Nc1ccc(-c2noc(CC3CCCN(Cc4cccc(F)c4C)C3)n2)cc1 (configuration not stated)	117%	0 (inactive)	0 (inactive)	0 (inactive)	0.1 (inactive)	0.0556 (inactive)	0.188 (inactive)
Cc1cccc(NC(=O)c2cc(S(=O)(=O)N(C)c3ccc(F)cc3)ccc2Cl)n1	81%	0 (inactive)	0 (inactive)	0 (inactive)	0.05 (inactive)	0.135 (inactive)	0.222 (inactive)
CCc1c(C)nc(-n2nc(C)cc2NC(=O)c2ccccc2SC)[nH]c1=O	-1.13%	0 (inactive)	1 (inactive)	3 (active)	0.273 (inactive)	0.95 (active)	1 (active)
N=C(N)Nc1ccc(-c2ccc(-c3ccc(N=C(N)N)c(Cl)c3)o2)cc1Cl	89.7%	0 (inactive)	0 (inactive)	0 (inactive)	< 0 (inactive)	< 0 (inactive)	0.0625 (inactive)
Cc1cccc(Cn2ccc(NC(=O)c3ccc4c(c3)OCO4)n2)c1	93.2%	0 (inactive)	0 (inactive)	0 (inactive)	0.0556 (inactive)	0.125 (inactive)	< 0 (inactive)
Cc1ccc2nc(C)c(-c3ccn(Cc4ccccc4)n3)n2c1	95.7%	3 (active)	4 (active)	4 (active)	< 0 (inactive)	< 0 (inactive)	0.111 (inactive)
O=C(C1CCN(c2nnnn2-c2ccccc2)CC1)N1CCc2ccccc2C1	117%	0 (inactive)	0 (inactive)	0 (inactive)	0.135 (inactive)	0.111 (inactive)	0.25 (inactive)
CC(C)C(C(=O)Nc1ccc(S(=O)(=O)N(C)C)cc1)c1ccc(Cl)cc1 (configuration not stated)	29.5%	2 (active)	4 (active)	4 (active)	0.955 (active)	0.85 (active)	1 (active)
Cc1cc(C)c2cc(C(=O)NC3CCCCCCC3)[nH]c2c1	124%	0 (inactive)	1 (inactive)	0 (inactive)	0.316 (inactive)	0.333 (inactive)	0.438 (inactive)
CC(C)(C)c1ccc(N[C@@H]2CCCC[C@H]2NC(=O)c2ccco2)cc1	117%	0 (inactive)	0 (inactive)	0 (inactive)	< 0 (inactive)	< 0 (inactive)	0.111 (inactive)
Nc1cccnc1Nc1ccc(Cl)cc1	157%	0 (inactive)	0 (inactive)	0 (inactive)	0.15 (inactive)	0.278 (inactive)	0.375 (inactive)
CC1(COc2ccc(N3CCC(Oc4ccc(OC(F)(F)F)cc4)CC3)cc2)Cn2cc([N+](=O)[O-])nc2O1 (configuration not stated)	110%	0 (inactive)	0 (inactive)	0 (inactive)	0.158 (inactive)	0.111 (inactive)	0.0625 (inactive)
Cc1nn(C(=O)Nc2cccc(C(F)(F)F)c2)c(C)c1Sc1ncccn1	137%	0 (inactive)	0 (inactive)	0 (inactive)	0.15 (inactive)	0.167 (inactive)	0.312 (inactive)
Cc1ccc2oc(-c3cc(NC(=O)Cc4ccccc4)ccc3Cl)nc2c1	109%	1 (inactive)	0 (inactive)	0 (inactive)	0.227 (inactive)	0.25 (inactive)	0.236 (inactive)
